# High-throughput results (PubChem BioAssay)
# Rab9 prom act: qHTS Assay for Rab9 Promoter Activators; Huh7 Rab9 promoter-luciferase reporter, luminescence, 24 h; Potency, µM (titrated, usually from 9.22 µM), for inactives: top-dose activation, negative = inhibition, most hits filed as activators; actives 2.8% (n = 320,000); AID 485297, 2010; also: % of control where 0% means no effect; nearly all actives have a fitted effect of over 60% in size
#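 Stable Rab9-luc Huh7, 1500 cells/well, 2 h settle; cmpd in DMSO, 24 h, 37 °C/5% CO2; luciferase reagent 10 min RT; luminescence.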
# SMN2 splice up: qHTS Assay for Enhancers of SMN2 Splice Variant Expression | HEK293 SMN2-luciferase splicing reporter, luminescence, 30-36 h | actives 2.8% (n = 210,000) | Potency, µM (top dose mostly 46.1 µM), for inactives: at the highest dose activity change, positive = activation, usual class: activators; also: % of control where 0% means no effect; nearly all actives have a fitted effect of over 55% in size
#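 qHTS luciferase splicing reporter: luminescence rises when SMN2 exon 7 is included in transfected HEK293 cells. Compound exposure lasted 30-36 h at 37C, with 4.5 mM final sodium butyrate as control, followed by a ONE-Glo read.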
# FLuc modulator: qHTS profiling assay for firefly luciferase inhibitor/activator using purifed enzyme and Km concentrations of substrates (counterscreen for miR-21 project); Luciferin 4-monooxygenase (Photinus pyralis), P08659; purified FLuc, Km substrates, luminescence inhibition; Potency, µM (series often up to 57.5 µM), for inactives: at the highest dose activity change, negative = inhibition, most hits filed as inhibitors; actives 6.9% (n = 360,000); AID 588342, 2011;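 also: plate controls were vehicle for no effect and reference inhibitor for full effect; nearly all actives have a fitted effect of over 55% in size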
# Target sequence (P08659 whole entry, looked up): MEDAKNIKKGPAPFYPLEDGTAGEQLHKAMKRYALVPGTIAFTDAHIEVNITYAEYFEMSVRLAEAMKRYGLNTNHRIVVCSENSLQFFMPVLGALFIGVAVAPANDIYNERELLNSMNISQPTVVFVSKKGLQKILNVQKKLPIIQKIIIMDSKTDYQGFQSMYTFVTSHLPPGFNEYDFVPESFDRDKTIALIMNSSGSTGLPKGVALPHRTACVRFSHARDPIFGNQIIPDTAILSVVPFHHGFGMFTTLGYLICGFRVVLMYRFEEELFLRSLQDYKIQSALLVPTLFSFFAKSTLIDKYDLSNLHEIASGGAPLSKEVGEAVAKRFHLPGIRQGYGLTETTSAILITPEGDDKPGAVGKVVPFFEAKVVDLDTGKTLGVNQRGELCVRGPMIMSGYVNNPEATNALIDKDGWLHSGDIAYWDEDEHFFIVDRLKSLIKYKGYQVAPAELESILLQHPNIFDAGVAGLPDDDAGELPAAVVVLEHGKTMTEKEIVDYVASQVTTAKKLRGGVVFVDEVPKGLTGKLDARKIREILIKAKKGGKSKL
#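 Purified P. pyralis luciferase (10nM final) with 10uM D-luciferin and 10uM ATP (Km levels) in 50mM Tris acetate pH 7.5, 10mM Mg acetate, 0.01% Tween-20, 0.05% BSA; qHTS 6-point titration, ~60 µM downward; luminescence read.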
# NPC1 prom act: qHTS Assay for NPC1 Promoter Activators | actives 2.4% (n = 320,000) | AID 485313, 2010 | Potency, µM (titrated, usually from 9.22 µM), without a hit: at the top dose activation, most hits filed as activators | Huh7 NPC1 promoter luciferase reporter, 24 h; also: % of control where 0% means no effect; nearly all actives have a fitted effect of over 60% in size
#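 Huh7 cells stably carrying NPC1 promoter–luciferase, plated in Opti-MEM with 10% FBS for 2 h, were exposed to compound in DMSO for 24 h at 37 °C; luciferase reagent was added for 10 min and luminescence read.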
# ELG1 genotox: qHTS screen for small molecules that induce genotoxicity in human embryonic kidney (HEK293T) cells expressing luciferase-tagged ELG1; HEK293T ELG1-luciferase reporter, luminescence, 16 h; Potency, µM (series often up to 46 µM), inactives show top-dose activity change, positive = activation, usual class: activators; actives 1.3% (n = 330,000); AID 504466, 2011; also: % of control where 0% means no effect; nearly all actives have a fitted effect of over 60% in size
#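 ELG1-luciferase HEK293T cells, 2,000/well; compound pinned in; 16 hr, 37 °C, 5% CO2; ONE-Glo, 30 min RT; luminescence on CCD imager.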
# Starred values were filed as active, the others as inactive; ? = inconclusive; / = not tested or not shown; [ ] = remark or other dose. Rows were chosen to be rich in hits. Some 7.4% of all compounds tested hit in one or more screens of this group. Calls follow the shape of the dose curve; as a rule, active = well fitted curve in the direction sought with a large enough effect; inconclusive = small, poorly fitted or top-dose-only effect, or another doubt; inactive = no such curve, though single readings can be large; an effect the other way counts as inactive or inconclusive. Potency is read from the fitted curve at half-maximal effect.
SMILES,Rab9 prom act,SMN2 splice up,FLuc modulator,NPC1 prom act,ELG1 genotox
C1CCN2C[C@@H]3C[C@@H](CN4CCCC[C@H]34)[C@H]2C1,/,-3%[20.6 µM],/,/,/
CCOC(=O)c1cc(=O)n2[nH]c(-c3ccc(C)cc3)cc2n1,-1%,?,13µM*,-2%,?
[O-]/[N+](=C/c1ccc(F)cc1)c1ccc(Cl)cc1,18%,11%,4.8µM*,?,16µM*
CC(=O)c1ccc(NC(=O)c2onc(C)c2Cl)cc1,0.63µM*,/,?,1.4µM*,?
O=C1c2ccccc2CC1Sc1nnc(-c2ccccn2)o1 (stereo not drawn),25%,17%,12µM*,17%,8%
O=C(CNC(=O)c1ccc(Cl)cc1)NC(CO)c1ccccc1 (stereo not drawn),0%,/,0%,-4%,1%
COc1ccc(C(=O)NC(=S)NC(C)(C)C)cc1Br,?,17%,11µM*,29%,9%
CN(C(=O)CSCC(=O)O)C1CCCCC1,-3%,-9%,-2%,0%,-2%
Cc1ccc(/C(N)=N/OC(=O)COc2ccccc2Cl)cc1,-6%,22%,19µM*,17%,23µM*
Cc1ccc(N2CCN(C(=S)Nc3ccc(Cl)cc3)CC2)cc1,0%,/,-8%,0%,-2%
CCC(C(=O)Nc1ccc(C(C)C)cc1)n1nc(C)n2c(cc3cc(C)ccc32)c1=O (stereo not drawn),/,11%,-10%,/,/
CCC(c1nnnn1C1CCCC1)N1CCC(C(N)=O)CC1 (stereo not drawn),0%,-4%,0%,-3%,-4%
O=C(/C=C/c1ccc2c(c1)OCO2)N1CCCCC1,1.6µM*,/,12µM*,3.5µM*,?
Cc1nc2ccccc2oc1=O,/,10%,/,/,/
Cc1nnc(NC(=O)c2ccc3ccccc3c2)s1,1.4µM*,/,11µM*,1.8µM*,4.6µM*
CNS(=O)(=O)c1cccc(C(=O)OCC(=O)c2ccc3c(c2)OCCO3)c1,20%,/,0.38µM*,9%,-1%
Cc1nc(N2CCN(C(=O)c3ccco3)CC2)nc2c1C(=O)CCC2,0.1µM*,/,0.76µM*,0.32µM*,0.46µM*
O=C(CSc1nnc(-c2cccs2)o1)N1CCOCC1,0%,-1%,0%,-1%,4%
CC1CC(C)CN(C(=S)Nc2ccc(SC(F)F)cc2)C1 (stereo not drawn),-3%,16%,?,-5%,-3%
O=C(CCn1cnc2ccccc21)N/N=C/c1ccc(O)cc1,-5%,-13%,?,0%,1%
Nc1cc(-c2ccc(Br)cc2)[nH]n1,16%,-2%,?,18%,-2%
CCOC(=O)c1cccc(COC(=O)c2cccc(-c3nnc(-c4ccccc4)o3)c2)c1,1.3µM*,3.5µM*,11µM*,2µM*,?
CCOC(=O)CCCn1ncn2c(cc3occc32)c1=O,26%,-2%,?,18%,21µM*
O=C(CSc1nc2nn(-c3ccccc3)c(=O)c-2c2n1CCCCC2)c1ccc(O)c(O)c1,0%,/,-2%,-2%,5%
C=C(C)C1Cc2cc3ccc(=O)oc3cc2O1 (stereo not drawn),?,-11%[1.84 µM],13µM*,14%,?
SMILES,Rab9 prom act,SMN2 splice up,FLuc modulator,NPC1 prom act,ELG1 genotox
CCCCc1nnc(NC(=O)CC(=O)Nc2ccccc2C(=O)O)s1,-1%,-13%,17µM*,10%,2%
Cc1ccc(C(=O)Nc2ccc3c(c2)OCCO3)c(C)c1,0.089µM*,/,0.3µM*,0.089µM*,?
C=C(C)CNC(=S)Nc1cccc(S(=O)(=O)NC2=NCCC2)c1,1%,-9%,-1%,0%,2%
Cc1c(OCC(=O)N2CCC(C(=O)O)CC2)ccc2c3c(c(=O)oc12)CCC3,-2%,/,?,-3%,2%
COc1cccc(C(=O)NCCS(=O)(=O)NC2CCCC2)c1,7%,/,3%,1%,-7%
CN/N=C(\Cc1nc2ccccc2[nH]1)c1ccc([N+](=O)[O-])cc1,?,?,17µM*,?,13%
Cc1cc(C)cc(OCC(=O)Nc2cccc(S(=O)(=O)NC3=NCCC3)c2)c1,-1%,/,-12%,-16%,-2%
CCCCCOc1ccc(CN2CCOCC2)cc1Cl,3.5µM*,?,6.7µM*,3.2µM*,14µM*
CN(C)c1ccc(/C=C/c2nc3ccccc3c(=O)n2CCO)cc1,9%,/,-15%,15%,-2%
CCOc1ccccc1C(=O)N/N=C/c1cccc2cccnc12,0%,-8%,?,2%,0%
CC(C(=O)O)c1ccc(N2Cc3ccccc3C2=O)cc1 (stereo not drawn),0.32µM*,1.3µM*,0.27µM*,0.089µM*,11%
COc1ccc(NC(=O)CN(C)C(=O)c2cc(-c3ccc(Cl)cc3)nc3ccccc23)cc1,-1%,/,24µM*,2%,-43%
Cc1ccc(C)c2sc(NC(=O)c3ccc(N4C(=O)CCC4=O)cc3)nc12,-3%,-12%,-7%,-1%,0%
CCCCOc1ccc(N=Cc2cccs2)cc1,1%,-4%,5.4µM*,1%,3%
CCN(CC)C(=O)CSC(=Nc1ccccc1F)NC#N,4µM*,14µM*,-2%,?,?
Cc1cc(C)cc(NC(=O)c2ccc(CSc3nnnn3C)cc2)c1,19%,-11%,13µM*,9%,0%
OCCN(CCO)Cc1csc2ccccc12,-1%,?,8%,0%,3%
CCOc1ccc(NC(=O)Nc2ccc3c(c2)CCC3)cc1,16%,/,-2%,25%,14%
CCOC(=O)C1CCN(C(=O)c2cc(COc3ccc(F)cc3F)on2)CC1,2.8µM*,/,13µM*,2.8µM*,21µM*
Cc1cc2c3c(cccc3n1)C(=O)c1ccccc1-2,/,13%,/,/,/
COC(=O)Cn1c(=NC(=O)c2cc(OC)cc(OC)c2)sc2cc(OC)ccc21,2%,2%,11%,-3%,-5%
O=[N+]([O-])c1nn(-c2ccc3c(c2)OCCO3)n(O)c1=NCCCO,2µM*,18%,-19%,?,4%
COC(=O)c1ccc(NC(=O)Cn2nnc3ccccc32)cc1,2.8µM*,13µM*,4.3µM*,3.5µM*,16µM*
Nc1nc(=O)c2[nH]cnc2n1O,/,-7%[9.22 µM],/,/,/
COc1ccccc1C(CNC(=O)C(CCSC)NS(=O)(=O)c1ccccc1F)N1CCCC1 (stereo not drawn),-7%,/,2%,-2%,1%
CCN(CC)S(=O)(=O)c1ccc2nc(NC(=O)c3cccnc3)sc2c1,/,/,19µM*,/,/
COC(=O)c1cc(-c2ccc(OC)cc2)n[nH]1,?,?,27µM*,?,?
Clc1ccc2nc(-c3ccc4c(c3)OCO4)cn2c1,0.13µM*,/,0.12µM*,0.32µM*,?
